Reference: the supplement of paper PMC3334620
The full ranking holds about 33,000 sequences; the median of “E-score (-0.5 to 0.5)” is about -0.013, and the highest 2% start at about 0.3. For the sample, the highest values were picked, then their nearest neighbours and some sequences at random.

Molecular target: T1, Msn1 (UniProt P22148)
T1 sequence: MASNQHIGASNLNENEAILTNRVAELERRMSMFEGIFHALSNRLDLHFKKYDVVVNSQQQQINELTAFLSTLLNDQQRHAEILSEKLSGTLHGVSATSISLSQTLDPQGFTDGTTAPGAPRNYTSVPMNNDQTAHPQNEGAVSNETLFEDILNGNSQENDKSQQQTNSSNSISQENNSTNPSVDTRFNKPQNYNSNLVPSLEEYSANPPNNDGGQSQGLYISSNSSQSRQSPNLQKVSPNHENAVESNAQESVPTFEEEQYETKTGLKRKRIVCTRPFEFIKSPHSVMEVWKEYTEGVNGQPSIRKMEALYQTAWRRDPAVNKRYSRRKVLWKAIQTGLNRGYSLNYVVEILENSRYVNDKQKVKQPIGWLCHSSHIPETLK
Test: PBM E-score (8-mer binding enrichment) (E-score (-0.5 to 0.5)); higher = stronger / more preferred TF binding
Conditions: protein concentration: 200 nM; construct: GST-full length
Description: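 Universal 'all 10-mer' protein binding microarrays (Agilent AMADID 015681) probed with GST-tagged S. cerevisiae TFs (full-length or DBD) made by in vitro transcription/translation (PURExpress), about 100-200 nM. Bound TF was detected with fluorescent anti-GST. Each ungapped 8-mer (which stands for itself and its reverse complement) is scored by the PBM enrichment score (E-score), a modified Wilcoxon-Mann-Whitney statistic from -0.5 to +0.5, computed with the Universal PBM Analysis Suite. Scale: above 0.35 generally sequence-specific binding.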

| Sequence | PBM E-score |
| --- | --- |
| AAATGGAA | 0.131 |
| GTCTCAGA | 0.0346 |
| AACGAGCT | -0.0712 |
| ATCACTAC | -0.126 |
| CATAGACA | 0.35 |
| CGTCTCAA | 0.00785 |
| CTGGGGCC | -0.384 |
| GACAAGTC | 0.419 |
| CTCAACGC | -0.267 |
| CCGTCCAG | -0.00159 |
| GTTGTTAA | 0.334 |
| AGATGTAA | 0.102 |
| TGGGAGAA | -0.209 |
| GTCAGGAC | 0.316 |
| GACACGGC | 0.197 |
| CCAGCGGC | -0.0286 |
| ACGAATCA | 0.13 |
| GCTAGGAC | 0.267 |
| CGAATAAA | 0.309 |
| CAGGACGC | 0.00853 |
| CCTTGTAC | 0.183 |
| AAGACTAT | -0.0507 |

| Sequence | PBM E-score |
| --- | --- |
| TCGGGAGA | 0.014 |
| CTAAGCCC | -0.154 |
| ATGGAAAT | 0.0754 |
| ATGGGTAA | 0.0578 |
| AGGCGTAG | -0.189 |
| CCAAATTC | 0.0869 |
| ACAAGGAG | 0.0113 |
| CTGTACAG | 0.0843 |
| ATGTACTA | 0.233 |
| TCAGTACA | 0.319 |
| ATTTGCCC | 0.0584 |
| AGCCCTGC | -0.252 |
| ATGGACAT | 0.484 |
| CGAGGACC | -0.14 |
| ATAATGTG | -0.0687 |
| CACGCCAC | -0.127 |
| AACGACAT | 0.417 |
| GCGGGACC | -0.22 |
| AACTTGAT | 0.321 |
| ATAAATGG | 0.0876 |
| CACGCTTA | 0.0573 |
| AATTAGTA | 0.211 |

| Sequence | PBM E-score |
| --- | --- |
| ATACCCAA | 0.195 |
| GACTCCCC | -0.207 |
| CTCAGACA | 0.317 |
| ATATGTCG | 0.379 |
| ATCAGACC | -0.192 |
| ACACAAAA | 0.296 |
| TTTACAAA | 0.12 |
| ATTATGTG | 0.151 |
| GCGCAGAA | 0.0474 |
| AGGATGTC | 0.398 |
| ATATTAAA | 0.344 |
| GCTGTGCC | 0.00582 |
| GTCACGGA | 0.308 |
| GGAAGACA | 0.251 |
| ACATTTCA | 0.363 |
| ACGAGACA | 0.275 |
| ATTATAAT | 0.307 |
| AGTTATTA | 0.0736 |
| AGGACTAA | 0.309 |
| ACTATGAA | 0.112 |
| CATGTGTC | 0.298 |
| GGGACCAC | -0.255 |

| Sequence | PBM E-score |
| --- | --- |
| CCATGTAC | 0.216 |
| AAAAGACG | 0.135 |
| ACCCACGG | -0.17 |
| ACGCGCGC | 0.196 |
| ATGTACGA | 0.215 |
| AAAGACAG | 0.193 |
| GCTCGAAA | -0.00351 |
| AAAAGACC | 0.00338 |
| GATGGCGC | -0.252 |
| CGACAACA | 0.204 |
| GCATGGAC | 0.268 |
| TACAGACA | 0.371 |
| ACTGCTGG | -0.169 |
| GTAGACAC | 0.0944 |
| CTGTCCCA | 0.281 |
| ATAAGAGC | 0.0327 |
| ATCGTGCC | 0.0402 |
| CCAAATAG | -0.0591 |
| GCGTCCCA | 0.0223 |
| ACCGTCGT | 0.142 |
| CCTAGCCA | -0.0603 |
| ATTGAGAG | -0.0651 |

| Sequence | PBM E-score |
| --- | --- |
| CCCGTCGC | -0.27 |
| CAACCATG | 0.0589 |
| CGGACATC | 0.387 |
| CCTAGCTC | -0.148 |
| ATTACAAT | 0.155 |
| GTGGAAAC | 0.164 |
| TGTCCCAA | 0.463 |
| CTATTGTC | 0.288 |
| CAGGTAGA | -0.142 |
| CGGACAGC | 0.182 |
| ACACATTG | 0.171 |
| AGGACACT | 0.358 |
| CAGAAGTA | 0.104 |
| CCTATCTA | -0.0647 |
| AAGGACTT | 0.347 |
| CCTCTCGA | -0.12 |
| GCGTCCTA | 0.168 |
| GCAAATGA | -0.0127 |
| GTGTCACA | 0.261 |
| GATTTGCA | 0.0983 |
| GCCTTCGC | -0.098 |
| CGGTACAG | 0.054 |
